MmCpn inh: blocks the Methanococcus maripaludis chaperonin Mm-Cpn. purified Mm-Cpn ATPase, ADP Transcreener TR-FRET. Potency, µM (highest dose often 76.9 µM), inactives show at the top dose activity, negative = inhibition, usual class: inhibitors. 0.031% of 330,000 active. AID 504842; note: % is set by controls: 0 for no effect and ±100 for the full control effect; nearly all actives have a fitted effect of over 80% in size
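Purified archaeal chaperonin (25 nM final) was preincubated with compound for 10 min at 37°C, then ATP (10 uM final) was added for 30 min at 37°C in Tris pH 7.4/KCl/MgCl2/DTT buffer. ADP was quantified by HTRF Transcreener TR-FRET.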
Abeta rescue: compounds reversing amyloid beta toxicity in yeast | yeast expressing A-beta42, growth rescue, OD600, 48 h; response scale: 0% DMSO, 100% iron-clioquinol control | Potency, µM (doses to about 46.1 µM), usual class: activators | 0.063% of 410,000 active | AID 1347071; note: nearly all actives have a fitted effect of over 55% in size
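Yeast A-beta toxicity model in growth medium with pinned compounds, 48 h at 30 C; growth read as absorbance at 600 nm. Normalized to FeCl3/clioquinol equimolar mix (positive) and DMSO (negative).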
aSyn rescue: inhibitors of alpha-synuclein toxicity in yeast; AID 652106; Potency, µM (doses to about 46.1 µM), for the others: at the top dose growth rescue (activation), hits mostly activators; Yeast expressing alpha-synuclein, growth rescue, BacTiter-Glo, 24 h; 0.14% of 370,000 active; note: % of control where 0% means no effect; nearly all actives have a fitted effect of over 65% in size
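Galactose-induced alpha-syn yeast (OD600=0.02, raffinose-pregrown) + pinned cpd, 24 hr, 30 deg C; growth by BacTiter-Glo luminescence. Growth restoration scores as activation.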
TDP43 rescue: TDP-43 toxicity inhibition in yeast. TDP-43 expressing yeast growth rescue, BacTiter-Glo, 24 h. Potency, µM (doses to about 46.1 µM), for the others: top-dose growth rescue (activation), most hits filed as activators. 1.8% of 410,000 active; note: % of control where 0% means no effect; nearly all actives have a fitted effect of over 50% in size
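In this qHTS, compounds that restore growth of yeast expressing TDP-43 appear as activators. Cells (OD600=0.02, galactose medium, raffinose-pregrown) are incubated with compound 24 hr at 30 deg C and growth is quantified by BacTiter-Glo.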
FUS suppressor: FUS proteinopathy suppression in yeast | S. cerevisiae FUS-expressing, growth rescue, OD600, 24 h | Potency, µM (titrated, usually from 76.6 µM), hits mostly activators | 0.24% of 390,000 active | AID 1347120;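 note: plate controls were DMSO vehicle for no effect and reference control for full effect; nearly all actives have a fitted effect of over 55% in size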
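S. cerevisiae expressing FUS from galactose induction served as the toxicity model. Growth after 24hr at 30C, read as absorbance at 600 nm, indicates suppression of toxicity; compounds dosed at several concentrations.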
ClpP mod: qHTS Assay for Activators of ClpP; ATP-dependent Clp protease proteolytic subunit (Bacillus subtilis (strain 168)), P80244; Potency, µM (top dose mostly 57.5 µM), without a hit: at the highest dose activity change, negative = active; AID 651965, 2013; purified B. subtilis ClpP, FRET peptide cleavage, 20 min; 1.9% of 340,000 active; active = well fitted falling curve with a large enough effect; inconclusive = small, poorly fitted or top-dose-only effect; inactive = no such curve, though single readings can be large or run the other way; note: the source files actives as falling curves though it sought activators and does not explain the sign; nearly all actives have a fitted effect of over 65% in size
Target sequence (P80244 whole entry, looked up): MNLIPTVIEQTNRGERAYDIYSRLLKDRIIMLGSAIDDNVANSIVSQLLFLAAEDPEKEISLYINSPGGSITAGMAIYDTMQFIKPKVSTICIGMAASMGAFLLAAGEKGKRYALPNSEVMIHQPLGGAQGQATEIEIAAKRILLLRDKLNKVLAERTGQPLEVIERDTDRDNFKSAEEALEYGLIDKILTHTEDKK
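ClpP 10 microg/mL final, pH 8 Tris/KCl buffer with BSA, glycerol, Tween-20; compound pinned in; FRET-FV substrate; RT 20 min; Ex320/Em430; ΔFRET vs ADEP 5.8 microM, DMSO, no enzyme.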
An asterisk follows results filed as active; i = inactive; ? = inconclusive; / = no result given; [ ] = dose if it differs, or a comment. In the library only some 3.6% were active in any assay of this set; here they are far more common. Unless noted, calls come from the whole dose curve; as a rule, active = well fitted curve in the direction sought with a large enough effect; inconclusive = small, poorly fitted or top-dose-only effect, or another doubt; inactive = no such curve, though single readings can be large; an effect the other way counts as inactive or inconclusive. Potency is the fitted concentration of half-maximal effect.

SMILES | MmCpn inh | Abeta rescue | aSyn rescue | TDP43 rescue | FUS suppressor | ClpP mod
CC1(C)CC(=O)C2=C(C1)c1c(ccc3ccccc13)NC2c1ccco1 (stereo not drawn) | -4% | i | 2% | -6% | i | 25µM*
O=C(Nc1ccc(C(=O)OCc2cc(=O)n3c4c(sc3n2)CCCC4)cc1)c1ccc(F)cc1 | / | i | / | 19% | i | -9%
Clc1ccc(-c2cn3cccnc3n2)cc1Cl | -3% | i | -6% | -16% | ? | 11µM*
CNC(=O)c1ccccc1Nc1ccc(SC(F)F)cc1 | 1% | i | -29% | 22µM* | i | -4%
CCN(c1ccccc1)S(=O)(=O)c1ccc(NC(=O)c2nc(SC(C)C)ncc2Cl)cc1 | / | i | / | -2% | i | -14%
CCOC(=O)Cc1csc(NC(=O)COc2ccc3c(c2)CCC3)n1 | 1% | ? | -24% | 16µM* | i | -1%
CCCCCn1c(=O)[nH]c2cc(C(=O)NCCCN3CCC(C)CC3)ccc2c1=O | -1% | i | 0% | 27% | i | 28µM*
Cc1ccc(Cn2c(=O)n(Cc3ccc(C(=O)NC4CCN(Cc5ccccc5)CC4)cc3)c(=O)c3ccccc32)cc1 | / | i | / | 15% | i | -11%
O=C(O)c1ccc(CSc2nc3ccccc3o2)cc1 | 0% | i | 6% | 13µM* | i | 3%
COc1ccccc1CC(=O)N1CCN(c2ccccn2)CC1 | 0% | i | 0% | -23% | i | 22µM*
Cc1ccc(C(=O)O[C@H](C(=O)O)[C@@H](OC(=O)c2ccc(C)cc2)C(=O)O)cc1 (tested in a mixture with another compound) | / | / | 5% | / | / | /
CN(C)c1ccc(C(CNC(=O)c2cccc(C(F)(F)F)c2)N2CCCC2)cc1 (stereo not drawn) | / | i | / | 18% | i | 0%
O=C(NCc1cccc(Cl)c1)c1ccc2nc(N3CCOCC3)sc2c1 | 1% | i | 4% | 25µM* | i | -13%
COCCNC(=O)CSc1nc2cc3c(cc2c(=O)n1CCCC(=O)NCc1ccc2c(c1)OCO2)OCO3 | / | i | / | 18% | i | -2%
COc1ccccc1NS(=O)(=O)c1cc(NC(=O)c2ccc(NC(C)=O)cc2)ccc1N1CCOCC1 | / | i | -28% | 8% | / | -1%
O=C(CSc1ccc(-c2ccccn2)nn1)NCc1ccc(F)cc1 | 1% | i | -16% | 16µM* | ? | /
O=C(C(=Cc1ccc(F)cc1)C(=O)c1ccccc1)c1ccccc1 | / | i | ? | 3.5µM* | i | 7%
Cc1ccccc1CNC(=O)CCS(=O)(=O)c1cc2c3c(c1)CCN3C(=O)CC2 | / | i | / | 10% | i | 2%
CC(C)c1ccc(S(=O)(=O)c2nnn3c2nc(N2CCCCC2)c2sccc23)cc1 | / | i | / | 15% | i | 25µM*
O=C(Nc1ccc(F)c(F)c1)c1cnn2c1NC(=C1CC1)C=C2C(F)(F)F | / | / | -1% | / | / | -1%
COc1cccc(NC(=O)Nc2ccccc2SC)c1 | 3% | i | -9% | 20µM* | i | 1%
CC(=O)Nc1ccc(/C=C/c2ccnc3ccccc23)cc1 | / | / | -1% | / | / | 32%
Cn1nc(C(=O)NCc2ccccc2Cl)c2c1-c1ccccc1SC2 | / | i | / | 6% | i | -3%
CN(C)c1ccc(NC(=S)NCC2CCCO2)cc1 (stereo not drawn) | -1% | i | 0% | 8% | i | 1%
CCOC(=O)CNc1c(-c2ccc(F)cc2)nc2cnccn12 | -7% | i | -2% | 6% | i | 25µM*
SMILES | MmCpn inh | Abeta rescue | aSyn rescue | TDP43 rescue | FUS suppressor | ClpP mod
COc1ccc(C(=O)/C=C/c2cn(CC(O)CN(CC(C)C)CC(C)C)c3ccccc23)cc1OC (stereo not drawn) | / | / | -6% | / | / | /
CC1(C(=O)NCc2ccccc2)Cc2c(-c3ccc4c(c3)OCO4)ccnc2O1 (stereo not drawn) | / | i | 23% | 18µM* | i | 4%
Cc1cccc(C2NC(=O)c3ccccc3O2)c1 (stereo not drawn) | 2% | i | 7% | 14µM* | i | -10%
Cc1ccc(C(=O)OCc2nnc(-c3ccccc3)o2)o1 | 0% | i | 21% | 18µM* | i | -1%
C=CCNc1nc(-c2cc3ccccc3o2)cs1 | -3% | i | -1% | 13µM* | / | -5%
CCCOc1ccc(-c2csc3ncn(Cc4ccc(C(=O)O)cc4)c(=O)c23)cc1 | 0% | i | -60% | 25µM* | i | -8%
CCc1ccc(CNC(=O)c2cnc3c(C)cccn3c2=O)cc1 | / | i | / | 16µM* | i | 4%
O=Nc1c(O)n(Cc2ccc(Cl)c(Cl)c2)c2ccccc12 | 1% | i | 13µM* | -92% | i | -1%
Brc1cccc(-c2nnc(SCc3ccon3)n2-c2ccccc2)c1 | 2% | i | 14% | 18µM* | i | 1%
c1ccc2cc(Sc3ncnc4c3oc3ccccc34)ccc2c1 | -1% | i | -2% | 3% | i | 1%
COCCCC1CCN(C(=O)c2cc(COc3cc(C)ccc3C)on2)CC1 | 0% | i | -6% | 28µM* | ? | -1%
Cc1ccc(-c2c3c(=O)n(C)c(=O)n(C)c3c3c(C(F)(F)F)nc4ccccc4n23)cc1 | / | i | / | ? | i | 3%
O=S(=O)(c1cccc2nsnc12)N1CCN(c2ccc(F)cc2)CC1 | 1% | i | -1% | -14%[1.82 µM] | i | /
c1csc(-c2nc(N3CCOCC3)c3ccccc3n2)c1 | -2% | i | -8% | -15% | i | /
CCOC(=O)c1cnc2ccc(OC)cc2c1NCc1ccccc1 | 0% | i | -10% | 10% | / | -18%
CN1Cc2sccc2C(c2ccc(O)c(O)c2)C1 (stereo not drawn) | / | / | -4% | / | / | /
Cc1c(C(=O)NCc2ccoc2)oc2ccc3c(c12)C(=O)CC(C)(C)O3 | -2% | i | 2% | ? | / | 28µM*
Cn1c2ccccc2c(=O)c2cc(C#Cc3cccc(N)c3)ccc21 | -17% | i | 1% | 13µM* | i | -21%
CCc1nn(CC(=O)N2CCCCC2)c(=O)c2cc3sc(C)cc3n12 | / | i | / | 12% | i | -2%
O=C(Cn1c(-c2cccs2)cc2cc(Cl)ccc21)N1CCCCC1 | / | i | / | 12% | i | 35µM*
CN1CCOC(c2ccccc2)c2ccccc2C1 (stereo not drawn) | 1% | i | 2% | 24% | i | -1%
O=C(CSC1CC(=O)N(CCc2ccccc2)C1=O)Nc1ccc(Br)cc1 (stereo not drawn) | 1% | i | 5% | 5% | i | -3%
COc1ccccc1NS(=O)(=O)c1cc(NC(=O)c2ccncc2)ccc1N1CCOCC1 | 2% | i | -1% | 23% | i | 25µM*

Screening results (PubChem BioAssay)
